The sample as a whole holds a higher share of hits than the screen did.
RmlC RmlD mix – RmlC/RmlD inhibition, mixture screen | RmlC/RmlD coupled enzyme inhibition, 384-well mixture HTS | inhibition, % at 5.5 µM | hit rate 0.39% among 110,000; in the data active means inhibition above about 30%, passing the limit was not always enough
RT RNaseH block – inhibitors of HIV-1 reverse transcriptase RNase H; P04585; RT-RNase H RNA/DNA duplex cleavage, fluorescence; inhibition, % at 10 µM; hit rate 1.9% among 65,000; AID 565; in the data active means inhibition above about 50%
RmlCD fluor art – counter-screen for RmlC/RmlD inhibitors: fluorescence artifact. shares compounds with RmlC RmlD mix. RmlC/RmlD assay fluorescence artifact counter-screen. calls only. hit rate 96% among 360; call rule not given here;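 further: compound alone with no enzyme and no substrates present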
Active calls of the source: *; i = inactive; . = no result given; + = active, no number.

SMILES	RmlC RmlD mix	RT RNaseH block	RmlCD fluor art
C/C=C/Cn1c(SCCCc2ccccc2)nc2c1c(=O)[nH]c(=O)n2C	-6	-14	.
COc1ccc2cc3cc(C(=O)NCCN4CCN(c5ccccc5F)CC4)oc3nc2c1	.	-20	i
CCOc1c2ccc(C(=O)NCc3ccc4c(c3)OCO4)cc2nn1CCOC	14	.	.
COc1ccccc1N=c1oc2cc(O)ccc2cc1C(N)=O	40*	-25	+
COCCN(CCOC)Cc1c(O)ccc2c3c(c(=O)oc12)CCC3	158	-3	.
Cn1c2ccccc2c2nnc(SCN3C(=O)c4ccccc4C3=O)nc21	.	-2	.
CC(=O)/C=C(\C)NCCNc1c(F)c(F)c(CO)c(F)c1F	1	3	.
CCN(CC)c1ccc(NC(=O)Nc2ccccc2C(F)(F)F)cc1	6	.	.
COCCn1c(=N)c(C(=O)NCCc2ccccc2)cc2c(=O)n3cccc(C)c3nc21	58*	-19	+
COc1ccc(C2=NOC(C)(c3nnc(-c4ccc(F)cc4)o3)C2)cc1 (stereo unspecified)	2	.	.
CCOC(=O)C1=NN(C(=O)Nc2cccc(C(F)(F)F)c2)C2C(=O)N(c3cccc(C(F)(F)F)c3)C(=O)C12 (stereo unspecified)	-4	.	.
O=C(Oc1cc2oc(=O)c3c(c2cc1Cl)CCCC3)c1ccco1	141*	0	+
c1ccc2cc(-c3cc4ccccn4c3)ccc2c1	91*	.	+
COc1cc(NC(=O)c2ccco2)c(OC)cc1NC(=O)c1cc(OC)c(OC)c(OC)c1	2	2	.
CC1=C(C#N)C(c2ccoc2)C(C(=O)OCc2ccccc2)=C(N)S1 (stereo unspecified)	3	-47	.
Cc1ccc(-c2cc(C(=O)Nc3ccccc3C)c3ccccc3n2)o1	-38	.	.
COc1ccc2cc3cc(C(=O)NCc4ccccn4)oc3nc2c1	.	-22	.
CCOC(=O)c1cc(C(=O)OCC)c2ccccn2c1=O	71*	.	+
CCCn1c(=N)c(C(=O)NCC2CCCO2)cc2c(=O)n3cccc(C)c3nc21 (stereo unspecified)	87*	-18	+
N#CC1(C#N)COC23CCCCC2C1(C#N)C(=N)O3 (stereo unspecified)	107*	.	+
CN(C)Cc1c(O)ccc2c3c(c(=O)oc12)CCCCC3	117*	.	+
Cc1ccc2c(c1)c1ncnc(N3CCC4(CC3)OCCO4)c1n2C	-28	-15	.
CN(C)c1cccc(C(=O)OCc2cc(=O)oc3cc(O)ccc23)c1	59	.	.
COc1ccccc1-c1coc2c(CN3CCN(C)CC3)c(O)ccc2c1=O	16	-6	.
Cc1oc2c(CN3CCCC3)c(O)ccc2c(=O)c1Oc1ccccc1Br	64*	-3	+
SMILES	RmlC RmlD mix	RT RNaseH block	RmlCD fluor art
COc1ccc(-c2c[n+]3c4n2CCCCC4=C(c2ccccc2)C3)cc1	91*	.	+
CCOC(=O)CSC1=NC(=O)/C(=C\c2ccc(Cl)cc2)S1	1	.	.
CCN(CC)c1ccc2cc(-c3nc4ccccc4n3C)c(=O)oc2c1	-64	6	.
COc1ccc2c(c1)[nH]c1c(=O)n(CCCn3ccnc3)cnc12	-9	.	.
COc1ccc(C(c2nnnn2C(C)(C)C)N2CCN(c3nc4ccccc4s3)CC2)cc1 (stereo unspecified)	51	-4	.
CC[C@@]1(O)C(=O)OCc2c1cc1n(c2=O)Cc2cc3c(CN(C)C)c(O)ccc3nc2-1	38*	.	+
CCOc1ccc(NS(=O)(=O)c2ccc(NS(=O)(=O)c3ccccc3)cc2)cc1	6	.	.
Nc1nc(-c2ccco2)c(-c2ccco2)s1	-14	-6	.
Cc1cccc2cc(CN(Cc3nnnn3Cc3ccco3)C3CCCC3)c3nnnn3c12	-13	-5	.
CC1CCCN(CCCNC(=O)c2coc3nc4ccccc4nc23)C1 (stereo unspecified)	140*	15	+
CCc1cc2c(CN3CCN(CCO)CC3)cc(=O)oc2cc1O	61*	-11	+
O=C(OCCN1C(=O)c2ccccc2C1=O)c1cccc(OC(F)F)c1	-16	-65	.
C=CCNc1oc(-c2cccs2)nc1C#N	108*	.	+
COc1ccc(Oc2c(C)oc3c(CN4CCOCC4)c(O)ccc3c2=O)cc1	10	.	.
Cc1ccc(S(=O)(=O)N[C@H](C(=O)Oc2ccc3c(C(F)(F)F)cc(=O)oc3c2)c2ccccc2)cc1	101*	.	+
Nc1ccc2nc(-c3ccc(N)c(Cl)c3)[nH]c2c1	40*	.	+
CC(C)(C)NC(=O)[C@@H]1CN(Cc2cccnc2)CCN1C[C@@H](O)C[C@@H](Cc1ccccc1)C(=O)N[C@H]1c2ccccc2C[C@H]1O	-12	.	.
CCOc1ccc(C2C(C#N)=C(N)SC(N)=C2C#N)cc1OCC	8	38	.
Cc1ccc(SCC(=O)Nc2cccc(-c3nnc(-c4ccco4)o3)c2)cc1	-14	.	.
CCOC(=O)c1c(C)n(-c2ccc(C)cc2)c2c(C(C(C)=O)C(=O)O)c(Br)c(O)c(O)c12 (stereo unspecified)	9	.	.
CCc1cc2c(-c3ccccc3)cc(=O)oc2c(CN2CCOCC2)c1O	-6	-15	.
O=S(=O)(NCc1cn2ccsc2n1)c1ccc2c(c1)OCCO2	5	-3	.
C=C(C)C(=O)Nc1cccc(C2=NOC3(C2)C[C@H](C(N)=O)N(C(=O)/C=C/C)C3)c1 (stereo partly specified)	7	.	.
CCOc1ccc(NC(=O)CN2CCN(CC(=O)Nc3ccc(Cl)c(C(F)(F)F)c3)CC2)cc1	1	.	.
COc1cccc(NC(=O)CCNC(=O)Cn2ccc3ccccc3c2=O)c1	-12	.	.

Screening data deposited in PubChem BioAssay by several laboratories.
